# High-throughput results as filed in PubChem BioAssay.
# A selection: hits, their analogues and other compounds. The true share with any hit is near 4.1%.
# DAX1 inh-1: DAX1 (NR0B1) inhibition, primary screen. inhibition, % at 6.8 µM. AID 652010. 370,000 tested, 1.1% active. HEK293T StAR-luciferase reporter, SF-1/DAX-1 repression relief;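 active = inhibition above the mean over all tested compounds plus 3 SD, cut at about 3.6% in these data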;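 also: higher inhibition means more luminescence from relief of DAX-1 repression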
# hcDAF12 agonist: H. contortus DAF-12 activation, primary screen | HEK293 hcDAF-12 lit1-tk-luc reporter, luminescence; 0% DMSO, 100% Δ7-dafachronic acid | activation, % at 6.8 µM | 370,000 tested, 1.4% active | AID 652067;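 active = activation above the mean of all tested compounds plus 3 SD, cut at about 5.5% in these data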
# ssDAF12 agonist: activators of S. stercoralis DAF-12 nuclear receptor; AID 652126; activation, % at 6.8 µM; HEK293 ssDAF-12/GRIP1 lit1-tk-luc reporter, luminescence; % of 3 µM dafachronic acid response; 370,000 tested, 1% active;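 active = activation above the mean over all tested compounds plus 3 SD, cut at about 0.9% in these data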
# DAX1 inh-2: inhibits human nuclear receptor DAX1. 340,000 tested, 0.99% active. HEK293 Gal4-DAX1 luciferase reporter, luminescence. inhibition, % at 6.75 µM. AID 504766;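 active = inhibition above the mean over all tested compounds plus 3 SD, cut at about 4.2% in these data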;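 also: inhibition shows as a rise in luminescence from relieved DAX1 repression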
# hgDAF12 agonist: hgDAF-12 agonism, primary luciferase screen | AID 687014 | activation, % at 6.8 µM | HEK293 GAL4-hgDAF12 UAS-luciferase reporter, agonist luminescence; normalized to butyrate control | 370,000 tested, 1.8% active;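 active = activation above a cutoff set at the mean of all screened compounds plus 3 SD, cut at about 10% in these data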
# DAX1 inh confirm: NR0B1 (human) inhibition, confirmation. shares compounds with DAX1 inh-1. inhibition, % at 6.8 µM. HEK293T StAR-promoter luciferase reporter, SF-1/DAX-1 repression. AID 652134. 2,400 tested, 87% active;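 active = inhibition above the average of every tested compound plus 3 SD, cut at about 3.8% in these data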;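 also: active compounds raise luminescence by relieving repression of the StAR reporter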
# SF1 AF2mut Luc: counter-screen for DAX1 inhibitors: nonselective inhibitors with SF-1 AF2 mutant; inhibition, % at 6.8 µM; AID 652136; HEK293 StAR-luciferase, luminescence; 2,400 tested, 78% active; shares compounds with DAX1 inh-1;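 active = inhibition above the mean of all tested compounds plus 3 SD, cut at about 3% in these data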
# LXRb hcDAF ctr: LXR-beta agonism as hcDAF-12 counter-screen; 3,400 tested, under 10 active; activation, % at 6.8 µM; shares compounds with hcDAF12 agonist; HEK293 Gal4-LXR tk-luc reporter, luminescence, 24 h; normalized: DMSO 0%, positive control 100%;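 active = mean percent activation of the reporter above a cutoff set as the average over tested compounds plus their standard deviation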
# Target sequence (P55055 whole entry, looked up, the tested form may be a part): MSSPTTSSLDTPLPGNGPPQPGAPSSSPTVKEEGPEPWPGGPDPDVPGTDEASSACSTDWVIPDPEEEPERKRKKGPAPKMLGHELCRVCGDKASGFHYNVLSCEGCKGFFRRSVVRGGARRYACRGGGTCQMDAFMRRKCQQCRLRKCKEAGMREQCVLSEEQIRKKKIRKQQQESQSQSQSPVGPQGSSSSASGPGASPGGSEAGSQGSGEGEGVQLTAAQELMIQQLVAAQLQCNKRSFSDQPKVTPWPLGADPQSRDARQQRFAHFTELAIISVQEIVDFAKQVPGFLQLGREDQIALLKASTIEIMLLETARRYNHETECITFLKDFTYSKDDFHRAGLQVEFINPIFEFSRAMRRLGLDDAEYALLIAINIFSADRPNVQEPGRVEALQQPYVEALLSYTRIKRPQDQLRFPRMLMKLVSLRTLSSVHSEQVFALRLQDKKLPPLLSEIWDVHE
# hcDAF12 ag: confirmation of H. contortus DAF-12 agonists; shares compounds with hcDAF12 agonist; HEK293 hcDAF-12 lit1-tk-luc reporter, luminescence; % of Δ7-dafachronic acid response; activation, % at 6.8 µM; 3,400 tested, 61% active;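 active = mean activation across triplicate tests above the threshold derived from the earlier primary screen, cut at about 5.5% in these data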
# hgDAF12 ag: confirmation of H. glycines DAF-12 agonists; shares compounds with hgDAF12 agonist; HEK293 GAL4-hgDAF12 luciferase reporter, agonist mode; percent of butyrate response; activation, % at 6.8 µM; 3,300 tested, 80% active; AID 743050;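 active = mean activation over triplicate wells above the hit cutoff derived from the earlier primary screen, cut at about 11% in these data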
# LXRb DAF12 ctr: activates human LXR-beta, counter-screen for DAF-12 agonists; shares compounds with hgDAF12 agonist; HEK293 Gal4-LXR luciferase reporter, 24 h; activation, % at 6.8 µM; 3,300 tested, under 10 active;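 active = mean activation of the triplicate above a set limit carried over from the primary screen, none filed active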
# Hits are given with their value; . = inactive; / = not tested or not shown.
SMILES,DAX1 inh-1,hcDAF12 agonist,ssDAF12 agonist,DAX1 inh-2,hgDAF12 agonist,DAX1 inh confirm,SF1 AF2mut Luc,hgDAF12 ag,LXRb DAF12 ctr,others
Cc1ccc(C(=O)c2ccc(C)cc2)cc1,.,.,.,.,.,/,/,/,/,
CCOC(=O)c1c(C)[nH]c(N=Nc2cccc(OC)c2)c1C,4.9,5.9,.,.,15.5,16.2,8.0,20.7,.,
Nc1nc(-c2ccc3ccccc3c2)cs1,12,6.4,.,.,18,9.9,7.5,15,.,
Nc1[nH]c(C(=O)c2ccccc2)c(-c2cccnc2)c1C(=O)NCCc1c[nH]c2ccccc12,/,.,.,/,.,/,/,/,/,
CC(C)c1cc(C(C)C)c(S(=O)(=O)NCC(=O)N2CCN(c3ncccn3)CC2)c(C(C)C)c1,.,.,.,/,.,/,/,/,/,
CCOC(=O)[C@]12CCCC3=C1N(CCC3)C(=O)[C@@H](CC(=O)NCCCCc1ccccc1)C2,.,.,.,/,.,/,/,/,/,
Nc1nc(-c2ccc(-c3ccccc3)cc2)cs1,6.3,.,.,.,19,10,6.8,20,.,
Cc1ccc(C(=O)Cn2nnc3ccccc32)cc1C,4.8,5.9,.,.,16.8,9.3,5.7,17.2,.,
C/C(=N\NC(=O)c1ccncc1)c1ccc(NC(=O)c2ccc(Cl)cc2)cc1,7.5,.,.,.,17,.,2.9,.,.,
CC1CN(C(=S)SCCN2Cc3ccccc3C2=O)CC(C)O1 (stereo unspecified),.,.,.,.,.,/,/,/,/,
CC(=O)Nc1ccc(S(=O)(=O)N2CCN(c3ccccn3)CC2)cc1,.,.,.,.,.,/,/,/,/,
CCOC(=O)[C@]12CCCC=C1N(CCCOC)C(=O)[C@@H]2CC(=O)NCCCN1CCCC1=O,.,.,.,/,.,/,/,/,/,
O=[N+]([O-])c1ccc(Cl)c(S(=O)(=O)Nc2ccc(-c3ccc(N4CCOCC4)nn3)cc2)c1,.,.,.,.,.,/,/,/,/,
CCOC(=O)c1sc(NC(=O)Nc2ccccc2Cl)cc1C,7.8,14.5,1.1,.,19.9,13.6,7.5,24.4,.,LXRb hcDAF ctr=.;hcDAF12 ag=6.1
CCc1ccc(NC(=O)NC2CCCCCCC2)cc1,7.9,.,.,.,17,10,5.4,18,.,
O=c1[nH]c(=O)n(C2CC(O)C(CO)O2)cc1I (stereo unspecified),13,.,.,.,15,23,9.3,16,.,
CC(=O)C1=C(C)N(CC(C)C)C(=S)NC1c1cccc(Cl)c1 (stereo unspecified),.,.,.,/,.,/,/,/,/,
CCOc1ccc(-c2nnc(-c3cccs3)o2)cc1,4.9,7.4,.,.,16.1,13.4,4.6,15.0,.,LXRb hcDAF ctr=.;hcDAF12 ag=7.8
O=C(Nc1ccc(Cl)cn1)c1cc2ccccc2o1,4.8,13,2.7,.,14,14,6.8,20,.,LXRb hcDAF ctr=.;hcDAF12 ag=16
COc1ccc(OCC(=O)N/N=C(\C)c2cccs2)cc1,.,.,.,.,.,/,/,/,/,
Cc1cccc(NC(=O)NCCCN2CCN(c3ccc(F)cc3)CC2)c1,.,.,.,/,.,/,/,/,/,
O=C(c1ccccc1)c1ccc(N2CCOCC2)cc1,6.6,.,.,.,15,7.1,4.6,16,.,
Cc1cc(N/N=C/c2cccc(Br)c2)nc2ccccc12,.,.,.,.,.,/,/,/,/,
